{"source": "PubChem BioAssay (NCI)", "note": "Where “and” joins values, the source holds several entries; their conditions need not be identical. Equal entries are not always repeated. Compounds without any hit were thinned out: in the full panel of roughly 83,000, 20% have a hit.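 A percent growth of 40 corresponds to 60% growth inhibition; 0 means no net growth; -100 means all cells died. Active threshold: below 10.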 Unmarked numbers belong to inactive results. Calls of active or inactive are those of the source."}
{"tested_on": "HL-60(TB) leukemia", "assay": "NCI-60 one-dose screen, 48 h (100 = growth as untreated, 0 = no growth, -100 = all killed)", "conditions": "10 µM unless noted"}
{"smiles": "CCOC(=O)c1ccc2[nH]c(O)c(C(=Nc3ccc(N(C)C(=O)CN4CCN(C)CC4)cc3)c3ccccc3)c2c1", "growth": "-52.6% (active)"}
{"smiles": "N#CC(C#N)=C/C=C/c1cccc([N+](=O)[O-])c1", "growth": "-10.5% (active) and -9.74% (active)"}
{"smiles": "Cc1ccc(-n2nnc3c(sc4ccccc43)c2=O)cc1", "growth": "92.9%"}
{"smiles": "C=C1C(=O)O[C@H]2[C@H]1CC/C(COC(=O)NCCc1ccc(OC)cc1)=C\\CC[C@@]1(C)O[C@@H]21", "growth": "-22% (active)"}
{"smiles": "CC(=O)Oc1ccc(C23c4ccccc4C2(OC(C)=O)c2cc(OC(C)=O)ccc23)cc1", "note": "(centres undefined)", "growth": "11.7%"}
{"smiles": "COC(=O)c1cc(=O)nc(N/N=C/c2ccccc2O)s1", "growth": "87.3%"}
{"smiles": "COc1ccc2nc(NCCCNCCO)c3sc4ccc(F)cc4c(=O)c3c2c1", "growth": "25%"}
{"smiles": "COc1ccc(-c2nc3cc(C(=O)NCc4ccccc4)ccc3n2C2CCCCC2)cc1", "growth": "71.1%"}
{"smiles": "COc1ccc(OC)c(C(=O)/C=C/c2cc3c(c(OC)c2OC)OCO3)c1", "growth": "48.6%"}
{"smiles": "CN(C)c1ccc(N=Nc2ccccn2)c(O)c1", "growth": "-36.3% (active)"}
{"smiles": "COc1ccc(-c2c(N)n[nH]c2-c2cc(OC)c3c(c2)OCCO3)cc1", "growth": "47.1%"}
{"smiles": "C=CCn1c(C)nc2cc(Nc3nc(Nc4ccc5nc(C)n(CC=C)c5c4)c4ccccc4n3)ccc21", "growth": "-52% (active)"}
{"smiles": "CCc1ccc(Nc2cc(C)nc3nc(C)nn23)cc1", "growth": "-54.6% (active)"}
{"smiles": "O[C@H]1CO[C@H]2[C@@H]1OC[C@@H]2Oc1ccc(Nc2nc(Nc3ccc(F)c(Cl)c3)ncc2F)cc1Cl", "growth": "104%"}
{"smiles": "COc1cc2c(c(OC)c1OC)CCC(c1cccc(C(=O)Nc3cccc(Cl)c3)c1)O2", "note": "(centres undefined)", "growth": "82.7%"}
{"smiles": "CCC(=O)OCc1ccc(OC)cc1", "growth": "97%"}
{"smiles": "O=C1/C(=C/c2ccc(-c3ccc(Br)cc3)o2)SC(=S)N1CCc1ccc(O)cc1", "growth": "44.3%"}
{"smiles": "CC(=O)N1N=C(c2cccc(Nc3ccncc3)c2)CC1c1ccccc1", "note": "(centres undefined)", "growth": "78.9%"}
{"smiles": "CS(=O)(=O)c1ccc(-c2cnn3ccc(-c4cccc(S(=O)(=O)C5CC5)c4)nc23)cc1", "growth": "24.3%"}
{"smiles": "O=C1NC(=S)NC(=O)C1=Cc1cccc(C=C2C(=O)NC(=S)NC2=O)c1", "growth": "101%"}
{"smiles": "Nc1c(C(=O)Nc2cccc(Cl)c2)sc2nc3c(cc12)C(=O)CCC3", "growth": "33.1%"}
{"smiles": "O=c1c2cc(F)ccc2sc2c(Nc3cccnc3)nc3ccccc3c12", "growth": "88.5%"}
{"smiles": "CCN(CC)CC(C)(C)C(=O)/C=C/c1ccc(Cl)c(Cl)c1", "growth": "-10.2% (active)"}
{"smiles": "Nc1nc(Cl)nc2c1ncn2C1OC(CO)C(O)C1O", "note": "(centres undefined)", "growth": "-20.7% (active) and -3.23% (active)"}
